In the antibiotic and cytotoxicity screens of Wong et al. (2023):
In all, about 39,000 compounds went through this assay and about 3,300 (8.5%) were called active. Only a selection was taken, and actives are over-represented in it overall.

These molecules were tested on HepG2 (assay: cytotoxicity call (relative viability < 0.9)). Conditions: 10 µM.

Structure (SMILES)	cytotoxicity call
C=CCC[C@@H](Cc1ccc(F)cc1)C(=O)OC[C@H](Cc1c[nH]c2ccccc12)NC(=O)[C@@H](CC=C)CC(=O)N[C@H](CO)Cc1ccccc1	inactive
C[C@H](CO)N1C[C@H](C)[C@@H](CN(C)C(=O)Nc2ccccc2)Oc2cc(Br)ccc2S1(=O)=O	inactive
Cc1ccc(S(=O)(=O)N(C)C[C@@H]2Oc3c(NS(C)(=O)=O)cccc3C(=O)N([C@@H](C)CO)C[C@H]2C)cc1	inactive
C[C@H](CO)N1C[C@H](C)[C@H](CN(C)CC2CCCCC2)Oc2ccc(NC(=O)Nc3ccc(C(F)(F)F)cc3)cc2CC1=O	active
CN(C)CCCNC(=O)C[C@@H]1CC[C@H](NS(=O)(=O)c2ccccc2)[C@H](CO)O1	inactive
C[C@@H]1CN([C@H](C)CO)C(=O)Cc2cc(NC(=O)Nc3ccc(C(F)(F)F)cc3)ccc2O[C@@H]1CN(C)Cc1ccc(C(=O)O)cc1	inactive
C[C@@H]1CCCCO[C@H](CN(C)C(=O)Nc2cccc3ccccc23)[C@@H](C)CN([C@@H](C)CO)C(=O)c2cc(N(C)C)ccc2O1	inactive
C[C@H](CO)N1C[C@H](C)[C@@H](CN(C)C(=O)CN(C)C)Oc2cc(C#Cc3ccccc3)ccc2S1(=O)=O	active
CS(=O)(=O)Nc1ccc2c(c1)[C@H]1C[C@@H](CC(=O)NCC3CC3)O[C@H](CO)[C@H]1O2	inactive
C[C@@H]1CCCCO[C@H](CN(C)CC2CCCCC2)[C@H](C)CN([C@H](C)CO)C(=O)c2cc(NC(=O)c3ccncc3)ccc2O1	inactive
CC(C)NC(=O)Nc1cccc2c1O[C@@H](CN(C)Cc1ccc(C(=O)O)cc1)[C@H](C)CN([C@H](C)CO)C2=O	inactive
Cc1noc(C)c1NC(=O)Nc1ccc2c(c1)CC(=O)N([C@H](C)CO)C[C@H](C)[C@H](CN(C)S(=O)(=O)c1cn(C)cn1)O2	inactive
CC(C)NC(=O)N(C)C[C@H]1Oc2ccc(NC(=O)Cc3ccccc3)cc2C(=O)N([C@H](C)CO)C[C@H]1C	inactive
Cc1ccc(S(=O)(=O)N2C[C@@H](O)COC[C@H]3O[C@H](CC(=O)NCc4ccc5c(c4)OCO5)CC[C@@H]32)cc1	inactive
C[C@H](CO)N1C[C@H](C)[C@H](CN(C)C(=O)CN(C)C)Oc2cc(C#Cc3ccc(F)cc3)ccc2S1(=O)=O	inactive
O=C(Oc1ccccc1C(=O)O)c1ccccc1O	inactive
Cc1ccc(S(=O)(=O)N2C[C@H](O)COC[C@H]3O[C@@H](CC(=O)N[C@H]4CCN(Cc5ccccc5)C4)CC[C@@H]32)cc1	inactive
CO[C@@H](CN(C)C(=O)c1ccccc1F)[C@H](C)CN([C@@H](C)CO)S(=O)(=O)c1ccc(Cl)cc1	inactive
OC[C@H]1O[C@H]([S][Au])[C@H](O)[C@@H](O)[C@@H]1O	active
C[C@H](CO)N1C[C@H](C)[C@@H](CN(C)Cc2ccc(Cl)c(Cl)c2)Oc2ccc(NS(=O)(=O)c3ccc(Cl)cc3)cc2CC1=O	inactive
C[C@@H]1CN([C@H](C)CO)C(=O)c2cc(NS(=O)(=O)c3ccccc3)ccc2O[C@@H](C)CCCCO[C@H]1CN(C)Cc1ccc(C(F)(F)F)cc1	active
Cc1noc(C)c1S(=O)(=O)Nc1ccc2c(c1)C(=O)N([C@@H](C)CO)C[C@H](C)[C@H](CN(C)C(=O)Nc1cccc3ccccc13)OCCCC[C@H](C)O2	inactive

Structure (SMILES)	cytotoxicity call
CC(=O)[C@@]12C=CCC[C@@H]1C[C@@H](C(=O)Nc1c(C)cccc1Cl)N2C(=O)c1nc(C)oc1C(F)(F)F	inactive
C[C@@H](N)CCc1ccc(Br)cc1	inactive
Cc1ccc(NC(=O)c2ccc(CN3CCN(C)CC3)cc2)cc1Nc1nccc(-c2cccnc2)n1	inactive
C#CCOc1ccc(-c2c(C(=O)NC3CCCCC3)oc(OC)c2S(=O)(=O)c2ccc(Cl)cc2)cc1	active
C[C@@H]1CCCCO[C@H](CN(C)CC2CCCCC2)[C@@H](C)CN([C@H](C)CO)C(=O)c2cc(NC(=O)Nc3ccccc3)ccc2O1	inactive
C[C@@H]1CCCCO[C@H](CN(C)Cc2ccc(C(F)(F)F)cc2)[C@H](C)CN([C@@H](C)CO)C(=O)c2cc(NS(=O)(=O)c3ccccc3)ccc2O1	active
C[C@@H]1CN([C@H](C)CO)C(=O)Cc2cc(NC(=O)CCC(F)(F)F)ccc2O[C@H]1CN(C)S(=O)(=O)c1cccs1	inactive
COc1ccc(NC(=O)Nc2cccc3c2O[C@H](CN(C)C(=O)Nc2cccc4ccccc24)[C@@H](C)CN([C@@H](C)CO)C3=O)cc1	inactive
C[C@H]1CN([C@@H](C)CO)C(=O)c2cc(NC(=O)Nc3cccc4ccccc34)ccc2O[C@@H]1CN(C)Cc1ccc(Oc2ccccc2)cc1	active
C[C@@H]1CN([C@H](C)CO)C(=O)c2cc(C#CC3(O)CCCC3)cnc2O[C@H]1CN(C)C(=O)Cc1ccccc1	inactive
C[C@@H]1CN([C@@H](C)CO)C(=O)c2cc(/C=C/c3ccccc3)cnc2O[C@H]1CN(C)C(=O)C1CCOCC1	inactive
C[C@@H]1CN([C@H](C)CO)C(=O)Cc2cc(NC(=O)CCCCCC(=O)Nc3ccccc3N)ccc2O[C@@H]1CN(C)Cc1ccc(Cl)c(Cl)c1	active
CN1C(=O)c2cc(NC(=O)C3CCCC3)ccc2OC[C@H]2O[C@H](CC(=O)NCCc3ccncc3)CC[C@@H]21	inactive
C[C@H]1CC=CC[C@H](c2ccc3c(c2)OCO3)NC(=O)[C@@H](Cc2ccccc2)N(C)C(=O)c2ccccc2O1	inactive
C[C@@H]1CN([C@@H](C)CO)C(=O)c2cc(NS(=O)(=O)c3ccc(Cl)cc3)ccc2O[C@@H](C)CCCCO[C@@H]1CN(C)Cc1ccc2c(c1)OCO2	inactive
C[C@H](CO)N1C[C@H](C)[C@H](CN(C)S(=O)(=O)c2ccc(Cl)cc2)OCCCC[C@H](C)Oc2ccc(NS(=O)(=O)c3ccccc3)cc2C1=O	active
C[C@H](CO)N1C[C@H](C)[C@H](CN(C)Cc2ccc3c(c2)OCO3)OCCCC[C@H](C)Oc2ccc(NC(=O)Nc3ccc(F)cc3)cc2C1=O	inactive
C[C@H](CO)N1C[C@H](C)[C@H](CN(C)S(C)(=O)=O)Oc2c(NS(=O)(=O)c3cn(C)cn3)cccc2C1=O	active
C[C@@H]1CN([C@@H](C)CO)C(=O)Cc2cc(NC(=O)CCCCCC(=O)Nc3ccccc3N)ccc2O[C@@H]1CN(C)Cc1ccccc1	inactive
CC(C)NC(=O)c1cccc2cccc(Sc3ccccc3)c12	inactive
C[C@H]1CN([C@@H](C)CO)C(=O)c2cc(C#Cc3cccnc3)cnc2O[C@@H]1CN(C)Cc1ccc(F)cc1	inactive
O=C(OCc1cccc(O)c1O[C@@H]1O[C@H](CO)[C@@H](O)[C@H](O)[C@H]1O)[C@]1(O)C(=O)[C@@H]2C=C[C@H]1c1c2ccc(O)c1O	inactive

Structure (SMILES)	cytotoxicity call
COc1ccc(S(=O)(=O)Nc2ccc3c(c2)C(=O)N([C@H](C)CO)C[C@H](C)[C@H](CN(C)S(=O)(=O)c2cccs2)O3)cc1	inactive
C=CC(C)(O)CCC=C(C)C (stereo unspecified)	inactive
C[C@@H]1CN([C@@H](C)CO)C(=O)c2cc(NS(=O)(=O)c3cccs3)ccc2O[C@@H](C)CCCCO[C@H]1CN(C)Cc1ccc2c(c1)OCO2	inactive
C[C@H](CO)N1C[C@H](C)[C@H](CN(C)CC2CCCCC2)Oc2c(NC(=O)Nc3ccc(F)cc3)cccc2C1=O	inactive
C[C@H]1CCCCO[C@H](CN(C)C(=O)Nc2ccc(F)cc2)[C@@H](C)CN([C@@H](C)CO)C(=O)c2cc(NC(=O)c3ccncc3)ccc2O1	inactive
C[C@H]1CN([C@@H](C)CO)C(=O)CCCn2nncc2CO[C@H]1CN(C)S(=O)(=O)c1ccc(C#N)cc1	inactive
C[C@H](CO)N1C[C@H](C)[C@@H](CN(C)S(=O)(=O)c2ccc(Cl)cc2)Oc2ccc(NC(=O)Cn3cnnn3)cc2C1=O	inactive
CC(C)NC(=O)Nc1ccc2c(c1)CC(=O)N([C@@H](C)CO)C[C@@H](C)[C@@H](CN(C)S(=O)(=O)c1ccc(Cl)cc1)O2	inactive
COc1cccc(C#Cc2cnc3c(c2)C(=O)N([C@H](C)CO)C[C@H](C)[C@@H](CN(C)C(=O)C2CCC2)O3)c1	inactive
COc1cccc(NC(=O)N[C@@H]2CC[C@H](CC(=O)N3CCN(C)CC3)O[C@H]2CO)c1	inactive
CO[C@H]1CN(C)C(=O)c2ccc(NC(=O)C3CC3)cc2OC[C@@H](C)N(C(=O)CN2CCOCC2)C[C@H]1C	inactive
C[C@H](CO)N1C[C@H](C)[C@H](CN(C)C(=O)Nc2ccc(C(F)(F)F)cc2)Oc2ccc(NC(=O)Cc3cn(C)c4ccccc34)cc2CC1=O	inactive
C[C@H](CO)N1C[C@H](C)[C@@H](CN(C)C(=O)C2CCCCC2)OCCCC[C@H](C)Oc2ccc(NC(=O)Nc3ccc(C(F)(F)F)cc3)cc2C1=O	inactive
COc1cccc(-c2cnc3c(c2)C(=O)N([C@H](C)CO)C[C@H](C)[C@H](CN(C)S(=O)(=O)c2cccc(OC)c2)O3)c1	inactive
C[C@H](CO)N1C[C@H](C)[C@H](CN(C)S(=O)(=O)c2cn(C)cn2)OCCCC[C@H](C)Oc2ccc(NS(=O)(=O)c3ccccc3)cc2C1=O	inactive
C[C@@H]1CN([C@@H](C)CO)C(=O)c2cccc(NC(=O)Nc3ccccc3)c2O[C@@H]1CN(C)Cc1ccc(Cl)c(Cl)c1	inactive
C=CCCN(CC#C[C@H]1Oc2ccccc2S(=O)(=O)N2CCC[C@@H]12)S(=O)(=O)c1ccc(C)cc1	active
C[C@@H]1CN([C@H](C)CO)C(=O)c2cccc(NS(=O)(=O)c3ccc(F)cc3)c2O[C@H]1CN(C)Cc1ccc(-c2ccccc2)cc1	active
COc1ccc(S(=O)(=O)N(C)C[C@H]2OCCCC[C@@H](C)Oc3ccc(NS(=O)(=O)c4ccc(Cl)cc4)cc3C(=O)N([C@@H](C)CO)C[C@H]2C)cc1	active
CN(C)C1CN(S(=O)(=O)CCC2CC2)C1	inactive
Cn1c(=O)n2n(c1=O)[C@H](C1CC1)C=C1CN3[C@@H]([C@H](Cc4ccccc4)OC(=O)[C@@H]3Cc3ccc(N=[N+]=[N-])cc3)[C@@H]12	inactive
C[C@@H]1CCCCO[C@H](CN(C)Cc2ccc3c(c2)OCO3)[C@H](C)CN([C@@H](C)CO)C(=O)c2cc(NC(=O)C3CCCCC3)ccc2O1	active
